# In publication PMC8384837, “Expanding the binding specificity for RNA recognition by a PUF domain”:
# Tests used:
# Assay in all cases: yeast three-hybrid, YBZ-1, SC-Leu-His + 0.5 mM 3-AT, 4 days
# Conditions in all cases: tags: N-Gal4 AD-HA kept; label: inside an RPR1-promoter hybrid RNA with tandem MS2 sites; ssRNA
# PUM1 PUF domain R3-MRA = PUM1 PUF domain R3-MRA (Homo sapiens, UniProt Q14671 828-1176, C935M;Q939A)
# How it was run: (§1)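 The interaction score is the log change in how often each variant appears, from input to selection. Frequencies came from PCR-amplified, Illumina-sequenced repeat regions of Pumilio-1 PUF domain libraries grown in strain YBZ-1 (LexA–MS2 coat fusion, HIS3 reporter) alongside matching RNA elements. Input plates were SC-Leu and selection plates were SC-Leu-His + 0.5 mM 3-AT, each for four days, and the log2 calculation used a pseudocount of 1 where a variant was absent.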
# PUM1 PUF domain R8-KYV = PUM1 PUF domain R8-KYV (Homo sapiens, UniProt Q14671 828-1176, N1122K;Q1126V)
# How it was run: as §1
# PUM1 PUF domain R5-LYE = PUM1 PUF domain R5-LYE (Homo sapiens, UniProt Q14671 828-1176, C1007L;R1008Y;Q1011E)
# How it was run: as §1
# PUM1 PUF domain R8-EWR = PUM1 PUF domain R8-EWR (Homo sapiens, UniProt Q14671 828-1176, N1122E;Y1123W;Q1126R)
# How it was run: as §1
# PUM1 PUF domain R6-GWM = target: T1, PUM1 PUF domain R6-GWM (Homo sapiens, UniProt Q14671 828-1176, N1043G;Y1044W;Q1047M)
# T1 sequence: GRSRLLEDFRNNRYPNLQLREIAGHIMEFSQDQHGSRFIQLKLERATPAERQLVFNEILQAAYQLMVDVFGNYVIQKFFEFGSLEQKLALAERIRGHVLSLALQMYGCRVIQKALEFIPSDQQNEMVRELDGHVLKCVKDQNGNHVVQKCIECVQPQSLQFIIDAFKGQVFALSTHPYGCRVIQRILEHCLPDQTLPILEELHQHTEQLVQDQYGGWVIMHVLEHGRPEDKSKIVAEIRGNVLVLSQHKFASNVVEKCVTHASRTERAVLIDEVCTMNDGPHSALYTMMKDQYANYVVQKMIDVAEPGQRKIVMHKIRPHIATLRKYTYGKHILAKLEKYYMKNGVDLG
# How it was run: as §1
# PUM1 PUF domain R4-MNR = PUM1 PUF domain R4-MNR (Homo sapiens, UniProt Q14671 828-1176, N971M;H972N;Q975R)
# How it was run: as §1
# PUM1 PUF domain R4-PYE = PUM1 PUF domain R4-PYE (Homo sapiens, UniProt Q14671 828-1176, N971P;H972Y;Q975E)
# How it was run: as §1
# PUM1 PUF domain R5-SGK = PUM1 PUF domain R5-SGK (Homo sapiens, UniProt Q14671 828-1176, C1007S;R1008G;Q1011K)
# How it was run: as §1
# PUM1 PUF domain R5-KSR = PUM1 PUF domain R5-KSR (Homo sapiens, UniProt Q14671 828-1176, C1007K;R1008S;Q1011R)
# How it was run: as §1
# PUM1 PUF domain R2-SWW = PUM1 PUF domain R2-SWW (Homo sapiens, UniProt Q14671 828-1176, N899S;Y900W;Q903W)
# How it was run: as §1
sequence,measurement,setting,value
GGCUAGAACUAGUGGAUCCCCCGGCGCCCGGCGGCUCGAGCCCGGGUAAGUGUAAUUAGUCUGCAUGCCGCCGGGCGCCAUGCCUGCAGGUCGACUCUAGAAAACAUG,binding signal,PUM1 PUF domain R3-MRA,2.68 log2 enrichment (interaction score)
GGCUAGAACUAGUGGAUCCCCCGGCGCCCGGCGGCUCGAGCCCGGGUAAGUGUAAAUAGUCUGCAUGCCGCCGGGCGCCAUGCCUGCAGGUCGACUCUAGAAAACAUG,binding signal,PUM1 PUF domain R8-KYV,2.77 log2 enrichment (interaction score)
same,binding signal,PUM1 PUF domain R5-LYE,3.07 log2 enrichment (interaction score)
same,binding signal,PUM1 PUF domain R8-EWR,1.16 log2 enrichment (interaction score)
same,binding signal,PUM1 PUF domain R6-GWM,2.52 log2 enrichment (interaction score)
GGCUAGAACUAGUGGAUCCCCCGGCGCCCGGCGGCUCGAGCCCGGGUAAGUGUACAUAGUCUGCAUGCCGCCGGGCGCCAUGCCUGCAGGUCGACUCUAGAAAACAUG,binding signal,PUM1 PUF domain R4-MNR,3.28 log2 enrichment (interaction score)
same,binding signal,PUM1 PUF domain R4-PYE,0.65 log2 enrichment (interaction score)
GGCUAGAACUAGUGGAUCCCCCGGCGCCCGGCGGCUCGAGCCCGGGUAAGCGUAAAUAGUCUGCAUGCCGCCGGGCGCCAUGCCUGCAGGUCGACUCUAGAAAACAUG,binding signal,PUM1 PUF domain R8-KYV,2.16 log2 enrichment (interaction score)
same,binding signal,PUM1 PUF domain R8-EWR,2.45 log2 enrichment (interaction score)
GGCUAGAACUAGUGGAUCCCCCGGCGCCCGGCGGCUCGAGCCCGGGUAAGUGUUAAUAGUCUGCAUGCCGCCGGGCGCCAUGCCUGCAGGUCGACUCUAGAAAACAUG,binding signal,PUM1 PUF domain R5-SGK,2.15 log2 enrichment (interaction score)
same,binding signal,PUM1 PUF domain R5-KSR,2.77 log2 enrichment (interaction score)
GGCUAGAACUAGUGGAUCCCCCGGCGCCCGGCGGCUCGAGCCCGGGUAAGUGUCAAUAGUCUGCAUGCCGCCGGGCGCCAUGCCUGCAGGUCGACUCUAGAAAACAUG,binding signal,PUM1 PUF domain R5-SGK,0.9 log2 enrichment (interaction score)
same,binding signal,PUM1 PUF domain R5-KSR,4.35 log2 enrichment (interaction score)
GGCUAGAACUAGUGGAUCCCCCGGCGCCCGGCGGCUCGAGCCCGGGUAAGUGUAUAUAGUCUGCAUGCCGCCGGGCGCCAUGCCUGCAGGUCGACUCUAGAAAACAUG,binding signal,PUM1 PUF domain R4-MNR,4.01 log2 enrichment (interaction score)
same,binding signal,PUM1 PUF domain R4-PYE,4.08 log2 enrichment (interaction score)
GGCUAGAACUAGUGGAUCCCCCGGCGCCCGGCGGCUCGAGCCCGGGUAAGUGUAAGUAGUCUGCAUGCCGCCGGGCGCCAUGCCUGCAGGUCGACUCUAGAAAACAUG,binding signal,PUM1 PUF domain R3-MRA,5.2 log2 enrichment (interaction score)
GGCUAGAACUAGUGGAUCCCCCGGCGCCCGGCGGCUCGAGCCCGGGUAAGUGUAAAAAGUCUGCAUGCCGCCGGGCGCCAUGCCUGCAGGUCGACUCUAGAAAACAUG,binding signal,PUM1 PUF domain R2-SWW,3.5 log2 enrichment (interaction score)
GGCUAGAACUAGUGGAUCCCCCGGCGCCCGGCGGCUCGAGCCCGGGUAAGGGUAAAUAGUCUGCAUGCCGCCGGGCGCCAUGCCUGCAGGUCGACUCUAGAAAACAUG,binding signal,PUM1 PUF domain R8-KYV,3.44 log2 enrichment (interaction score)
